Assay results as given in PubChem BioAssay AID1159580 (chemical genetic matrix, 2015).
The campaign covered roughly 5,500 compounds. About 2,000 (36%) were called active. Inconclusive results (about 18%) are left out. Cut-off read from the data, not from the text of the source: active = normalized growth mostly below about 0.91 (no sharp cut-off); inconclusive = no clear call, values can overlap the other calls; inactive = mostly above about 0.92. The list shows a part of the results.

Test: chemical genetic growth profiling, strain panel (AID 1159580);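 note: tested at 20 µM; growth read once vehicle control cultures reached saturation at 30 °C; 1 = growth at the plate median or of vehicle wells; lower values mean less growth of the strain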
Settings: growth OD

Measured: normalized growth

COc1cc([C@@H]2c3cc4c(cc3[C@H](O)[C@H]3COC(=O)[C@H]23)OCO4)cc(OC)c1OC
inactive: S. cerevisiae deletion strains, locus YJR075W, strain HOC1, hits give low values 1.03 | S. cerevisiae deletion strains, locus YKL009W, strain mrt4, hits give low values 1.04 | S. cerevisiae deletion strains, locus YKL068W, hits give low values 1.01 | S. cerevisiae deletion strains, locus YKL085W, strain MDH1 (second series), hits give low values 1.01 | S. cerevisiae deletion strains, locus YKL085W, strain MDH1, hits give low values 1.01 | S. cerevisiae deletion strains, locus YKL160W, strain elf1, hits give low values 1 | S. cerevisiae deletion strains, locus YKL190W, strain CNB1, hits give low values 1.01 | S. cerevisiae deletion strains, locus YKR001C, strain vps1, hits give low values 1.01 | S. cerevisiae deletion strains, locus YKR026C, strain gcn3, hits give low values 1.01 | S. cerevisiae deletion strains, locus YKR091W, strain srl3, hits give low values 1.01 | S. cerevisiae deletion strains, locus YLL001W, strain dnm1, hits give low values 0.984 | S. cerevisiae deletion strains, locus YLL026W, hits give low values 1 | S. cerevisiae deletion strains, locus YLL041C, strain sdh2, hits give low values 1.01 | S. cerevisiae deletion strains, locus YLR027C, strain aat2, hits give low values 1.01 | S. cerevisiae deletion strains, locus YLR039C, strain RIC1, hits give low values 1.02 | S. cerevisiae deletion strains, locus YLR058C, strain SHM2, hits give low values 1.01 | S. cerevisiae deletion strains, locus YLR102C, strain apc9, hits give low values 1.01 | S. cerevisiae deletion strains, locus YLR113W, strain HOG1, hits give low values 0.924 | S. cerevisiae deletion strains, locus YLR221C, strain rsa3, hits give low values 1.02 | S. cerevisiae deletion strains, locus YLR258W, strain gsy2, hits give low values 1.02 | S. cerevisiae deletion strains, locus YLR262C, strain YPT6 (second series), hits give low values 1.01 | S. cerevisiae deletion strains, locus YLR262C, strain YPT6, hits give low values 1.05 | S. cerevisiae deletion strains, locus YLR268W, strain sec22, hits give low values 1.06 | S. cerevisiae deletion strains, locus YLR320W, strain mms22, hits give low values 1.05 | S. cerevisiae deletion strains, locus YLR330W, strain CHS5, hits give low values 1.01 | S. cerevisiae deletion strains, locus YLR342W, strain FKS1 (second series), hits give low values 1.02 | S. cerevisiae deletion strains, locus YLR342W, strain FKS1, hits give low values 1.02 | S. cerevisiae deletion strains, locus YLR357W, strain rsc2, hits give low values 1.05 | S. cerevisiae deletion strains, locus YLR370C, strain arc18, hits give low values 1.02 | S. cerevisiae deletion strains, locus YLR371W, strain rom2, hits give low values 1.02 | S. cerevisiae deletion strains, locus YLR384C, strain iki3, hits give low values 0.998 | S. cerevisiae deletion strains, locus YLR418C, strain cdc73, hits give low values 1.02 | S. cerevisiae deletion strains, locus YML016C, strain PPZ1, hits give low values 1.01 | S. cerevisiae deletion strains, locus YML032C, strain rad52, hits give low values 1.05 | S. cerevisiae deletion strains, locus YML120C, strain ndi1, hits give low values 1.02 | S. cerevisiae deletion strains, locus YML124C, strain tub3, hits give low values 1 | S. cerevisiae deletion strains, locus YMR058W, strain fet3, hits give low values 1.02 | S. cerevisiae deletion strains, locus YMR078C, strain ctf18, hits give low values 1.02 | S. cerevisiae deletion strains, locus YMR125W, strain sto1, hits give low values 1.01 | S. cerevisiae deletion strains, locus YMR129W, hits give low values 1.01 | S. cerevisiae deletion strains, locus YMR205C, strain PFK2, hits give low values 1.03 | S. cerevisiae deletion strains, locus YMR223W, strain ubp8, hits give low values 0.985 | S. cerevisiae deletion strains, locus YMR231W, strain pep5, hits give low values 1.01 | S. cerevisiae deletion strains, locus YMR263W, strain SAP30, hits give low values 1.02 | S. cerevisiae deletion strains, locus YMR307W, strain GAS1, hits give low values 0.994 | S. cerevisiae deletion strains, locus YNL067W, strain RPL9B, hits give low values 1.03 | S. cerevisiae deletion strains, locus YNL071W, strain lat1, hits give low values 1.01 | S. cerevisiae deletion strains, locus YNL128W, strain TEP1, hits give low values 1.02 | S. cerevisiae deletion strains, locus YNL153C, strain GIM3, hits give low values 1.03 | S. cerevisiae deletion strains, locus YNL183C, strain NPR1, hits give low values 0.926 | S. cerevisiae deletion strains, locus YNL209W, strain ssb2, hits give low values 1.02 | S. cerevisiae deletion strains, locus YNL233W, strain BNI4, hits give low values 1.03 | S. cerevisiae deletion strains, locus YNL248C, strain rpa49, hits give low values 1.01 | S. cerevisiae deletion strains, locus YNL250W, strain rad50, hits give low values 1.01 | S. cerevisiae deletion strains, locus YNL271C, strain bni1, hits give low values 1.01 | S. cerevisiae deletion strains, locus YNL298W, strain CLA4, hits give low values 1.01 | S. cerevisiae deletion strains, locus YNL307C, strain MCK1, hits give low values 1 | S. cerevisiae deletion strains, locus YNL322C, strain KRE1 (second series), hits give low values 1.01 | S. cerevisiae deletion strains, locus YNL322C, strain KRE1, hits give low values 1.01 | S. cerevisiae deletion strains, locus YNR049C, strain mso1, hits give low values 1 | S. cerevisiae deletion strains, locus YNR052C, strain pop2, hits give low values 1.01 | S. cerevisiae deletion strains, locus YOL006C, strain TOP1, hits give low values 1.07 | S. cerevisiae deletion strains, locus YOL012C, strain htz1 0.833 | S. cerevisiae deletion strains, locus YOL147C, strain pex11, hits give low values 1 | S. cerevisiae deletion strains, locus YOR001W, strain rrp6, hits give low values 1.01 | S. cerevisiae deletion strains, locus YOR061W, strain CKA2, hits give low values 1.01 | S. cerevisiae deletion strains, locus YOR069W, strain VPS5, hits give low values 1.01 | S. cerevisiae deletion strains, locus YOR070C, strain gyp1, hits give low values 1.02 | S. cerevisiae deletion strains, locus YOR080W, strain dia2, hits give low values 1.01 | S. cerevisiae deletion strains, locus YOR083W, strain WHI5, hits give low values 1.01 | S. cerevisiae deletion strains, locus YOR106W, strain vam3, hits give low values 1.02 | S. cerevisiae deletion strains, locus YOR136W, strain idh2, hits give low values 1 | S. cerevisiae deletion strains, locus YOR144C, strain elg1, hits give low values 1.01 | S. cerevisiae deletion strains, locus YOR184W, strain ser1, hits give low values 1.02 | S. cerevisiae deletion strains, locus YOR231W, strain MKK1, hits give low values 0.947 | S. cerevisiae deletion strains, locus YOR265W, strain rbl2, hits give low values 1.01 | S. cerevisiae deletion strains, locus YOR270C, strain vph1, hits give low values 0.996 | S. cerevisiae deletion strains, locus YOR290C, strain snf2, hits give low values 0.98 | S. cerevisiae deletion strains, locus YOR316C, strain cot1, hits give low values 1.01 | S. cerevisiae deletion strains, locus YPL051W, strain arl3, hits give low values 1.01 | S. cerevisiae deletion strains, locus YPL055C, strain LGE1, hits give low values 1.04 | S. cerevisiae deletion strains, locus YPL078C, strain atp4, hits give low values 0.997 | S. cerevisiae deletion strains, locus YPL106C, strain sse1, hits give low values 1.03 | S. cerevisiae deletion strains, locus YPL240C, strain hsp82, hits give low values 1.02 | S. cerevisiae deletion strains, locus YPL241C, strain CIN2, hits give low values 1.01 | S. cerevisiae deletion strains, locus YPL256C, strain CLN2, hits give low values 0.942 | S. cerevisiae deletion strains, locus YPR119W, strain clb2, hits give low values 1.01 | S. cerevisiae deletion strains, locus YPR141C, strain kar3, hits give low values 1.01 | S. cerevisiae deletion strains, locus YPR163C, strain tif3, hits give low values 1.02 | S. cerevisiae deletion strains, locus YPR167C, strain met16, hits give low values 1.01 | S. cerevisiae deletion strains, strain wtn01, hits give low values 1.03 | S. cerevisiae strains, strain wild type, hits give low values 1.01
